Sampled rows, rich in hits. Any-hit rate of the full collection: about 12%.
RORg inh: inhibitors of mouse ROR gamma transcriptional activity. P51450. Drosophila S2 Gal4-RORgamma UAS-luciferase reporter, 20 h. Potency, µM (titrated, usually from 53.6 µM), without a hit: at the highest dose activity change, negative = inhibition, most hits filed as inhibitors. 5.4% of 310,000 active; further: nearly all actives have a fitted effect of over 60% in size
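Using a luciferase readout, inhibitors were identified by reduced reporter activity in Drosophila cells coexpressing a copper-inducible Gal4–ROR gamma fusion and UAS-driven Photinus luciferase, incubated 20 hr after 700 uM copper sulfate.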
PLK1 PBD inh: PLK1 (human) polo-box domain binding inhibition; Plk1 PBD binding of FITC phosphopeptide, fluorescence polarization; Potency, µM, for inactives: max response, negative = inhibition, usual class: inhibitors; 2.8% of 360,000 active; further: series mostly up to about 57 µM; nearly all actives have a fitted effect of over 65% in size
Target sequence (P53350 whole entry, looked up, the tested form may be a part): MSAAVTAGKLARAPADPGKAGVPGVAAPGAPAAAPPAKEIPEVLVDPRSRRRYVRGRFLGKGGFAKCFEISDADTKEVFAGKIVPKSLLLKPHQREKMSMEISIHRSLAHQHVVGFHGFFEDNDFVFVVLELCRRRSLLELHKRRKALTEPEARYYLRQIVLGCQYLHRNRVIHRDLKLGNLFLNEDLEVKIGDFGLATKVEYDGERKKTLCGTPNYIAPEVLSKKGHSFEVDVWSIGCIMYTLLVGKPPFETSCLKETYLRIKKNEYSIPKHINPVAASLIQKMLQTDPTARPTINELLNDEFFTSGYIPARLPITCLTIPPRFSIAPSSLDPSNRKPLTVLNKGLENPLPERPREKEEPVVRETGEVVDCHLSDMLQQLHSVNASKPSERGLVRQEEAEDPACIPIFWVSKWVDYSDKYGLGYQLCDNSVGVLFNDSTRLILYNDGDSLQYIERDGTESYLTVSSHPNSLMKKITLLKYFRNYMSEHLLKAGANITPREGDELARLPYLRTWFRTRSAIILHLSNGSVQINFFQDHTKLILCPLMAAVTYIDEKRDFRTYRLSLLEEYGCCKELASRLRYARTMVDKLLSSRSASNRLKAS
Sfp PPTase inh: Sfp phosphopantetheinyl transferase inhibition; Q9F4F7; Biochemical Sfp PPTase activity, qHTS; Potency, µM, for inactives: largest response in the series, negative = inhibition, hits mostly inhibitors; 3.5% of 310,000 active;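 further: the enzyme is Sfp with the accession as filed and its product quenches rhodamine fluorescence; 0% = enzyme reaction without inhibitor and -100% = no enzyme wells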
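Step 1, compound plus 15 nM Sfp-PPTase, 15 min, room temperature. Step 2, add rhodamine-CoA (5 uM) and BHQ-2-YbbR (12.5 uM). Step 3, read 525/598 nm fluorescence at 0 and 30 min.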
ALDH1A1 inh: blocks purified human ALDH1A1 activity; P00352; Purified ALDH1A1, NADH fluorescence, propionaldehyde substrate; Potency, µM (doses to about 75.3 µM), inactives show at the highest dose activity, negative = inhibition, actives largely listed as inhibitors; 7.3% of 220,000 active; active means well fitted inhibition curve with a large enough effect, not every such curve was filed as active; inconclusive means small, poorly fitted or top-dose-only effect, or another doubt; inactive means no such curve, though single readings can be large or run the other way;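 further: plate controls were no enzyme wells and a reference inhibitor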
VP16 counter: counter-screen for ROR gamma inhibitors: Gal4-VP16 reporter; 3.5% of 310,000 active; Drosophila S2 Gal4-VP16 UAS-luciferase, luminescence, 20 h; AID 2546; Potency, µM (doses to about 53.6 µM), for the others: at the top dose activity, negative = inhibition, usual class: inhibitors;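 further: Gal4-VP16 expression switched on by copper sulfate through the metallothionein promoter; nearly all actives have a fitted effect of over 50% in size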
Active calls of the source: *; ? = inconclusive; nt = no result shown; ! = a repeat was not active; [ ] = dose if it differs, or a comment. Unless noted, the call rests on the fitted dose curve; in most records, active means well fitted curve in the direction sought with a large enough effect; inconclusive means small, poorly fitted or top-dose-only effect, or another doubt; inactive means no such curve, though single readings can be large; an effect the other way counts as inactive or inconclusive. Unless noted, on the % scale 0 is the no-effect control and ±100 the full control effect; potency means the concentration at half of the fitted maximal effect.

SMILES | RORg inh | PLK1 PBD inh | Sfp PPTase inh | ALDH1A1 inh | VP16 counter
O=[N+]([O-])c1cc(/C=N/NC(=S)Nc2ccccc2Cl)ccc1Cl | 3.2µM* | 6% | 17% | 1% | 3.5µM*
Cn1cccc1Cc1nnc(SCC(=O)Nc2cccc(F)c2)n1-c1ccc(F)cc1 | ? | ? | -12% | ? | ?
CCOc1cc(/C=N/NC(=O)c2ccc(-c3csc(Nc4ccc(C)cc4)n3)cc2)ccc1OCC(=O)O | 17% | ? | ? | -7% | -4%
COCCn1c(=O)c(-c2cccs2)nc2cnc(Oc3ccccc3)nc21 | 21% | nt | 4% | ? | 0%
Cc1ccc(OCc2ccc(C(=O)NNC(=S)NCC3CCCO3)o2)c([N+](=O)[O-])c1 (stereo not drawn) | -17% | -19% | 3% | nt | 1%
C[C@@H](O)CNC(C)(C)CC(=O)N[C@@H]1CCc2ccccc2N(Cc2ccc(-c3ccccc3-c3nn[nH]n3)cc2)C1=O | -2% | nt | 3% | 5% | 1%
O=C(NCc1ccncc1)[C@@H]1CCCN1C(=O)[C@H]1CCCN1C(=O)c1ccccc1 | nt | -8% | nt | nt | nt
Cc1cc(C)c(C(=O)CSc2nnc(N)s2)cc1C | 0% | 9.5µM* | 6% | -10% | -5%
CC(=O)c1cccc(NC(=O)c2cnn(-c3ccccc3)c2C)c1 | 3.5µM* | 2% | 3% | nt | 2.2µM*
CCn1c(COc2cccc(C)c2C)nnc1SCC(=O)N1CCN(c2ccc(OC)cc2)CC1 | 11% | -1% | -9% | -9% | 0.89µM*
C=CCn1c(=O)c2c(nc(-c3ccccc3)n2C)n(C)c1=O | nt | nt | 14% | ? | nt
Cc1nc(-c2nnc(SCC(=O)Nc3cc(Cl)cc(Cl)c3)n2C)cs1 | -1% | -12% | 22% | nt | -5%
O=C(O)CCCn1cc(NC(=O)c2cccc(F)c2)cn1 | -2% | 5% | 3% | 1% | 5%
CC(C1CC2CCC1C2)n1c(-c2ccco2)n[nH]c1=S (stereo not drawn) | 1.3µM* | 30µM* | ? | 14µM* | 6.3µM*
Cc1ccc2c(c1)=C(c1sc(N(C)c3ccc(O)cc3)nc1O)C(=O)N=2 | -22% | 38µM* | 2% | nt | -20%
COc1cc([C@@H]2CC(=O)c3c(O)cc(O)cc3O2)ccc1O | 2% | nt | -14% | nt | 7%
Cc1ccc(CNC(=O)C2CCN(S(=O)(=O)c3c(C)noc3/C=C/c3ccco3)CC2)cc1 | -26% | -4% | 40µM* | ? | 10%
COc1cccc(CNC(=O)c2ccc(CS(=O)(=O)Cc3ccccc3C)o2)c1 | 2% | -5% | 16% | nt | -16%
Cc1cccc(NC(=O)CSc2nnc(-c3ccccc3C)o2)c1 | 5µM* | 1% | -2% | -2% | 1%
O=C(NCCO)C(=O)c1c(-c2ccc(Cl)cc2)cc2ccccn12 | 1% | 0% | 19% | -8% | 11%
O=C(O)c1cc(-c2ccco2)nn1-c1ccc(Cl)cc1 | 6% | ? | 16µM* | -8% | 5%
O=C(CN1CCC(NC(=O)c2ccccc2F)CC1)Nc1ccc2c(c1)OCCO2 | 10% | -10% | -8% | 13µM* | 5%
CCC(=O)N[C@@H]1CC(C(C)(C)NC(=O)CC)CC=C1C (stereo partly drawn) | -5% | 30µM* | 18% | 10% | -11%
Cc1cc(NC(=O)c2ccc(N3CCCC3)c([N+](=O)[O-])c2)no1 | -9% | -8% | 8% | 9% | -15%
Nc1ccc(S(=O)(=O)Nc2ccccc2)cc1 | -9% | nt | -11% | nt | -11%
SMILES | RORg inh | PLK1 PBD inh | Sfp PPTase inh | ALDH1A1 inh | VP16 counter
S=c1[nH]c2ccccc2o1 | 28µM* | ? | -28% | ? | -18%[10 µM]
CCCCn1nnnc1C1(C)CCC(=O)N1Cc1ccc(OC)cc1 (stereo not drawn) | nt | -6% | nt | nt | nt
CC(C1CC1)N(Cc1ccccc1)C(=S)Nc1ccccc1 (stereo not drawn) | 11µM* | -14% | 20% | 1% | ?
CCCCC1=CC2=C(c3ccco3)C(=O)C(C)(OC(=O)c3ccc(OC)cc3)C(=O)C2=CN1CC(C)C (stereo not drawn) | 1% | -11% | 3.5µM*! | ? | 1%
COCCn1nnnc1C(c1cc2ccc(C)cc2[nH]c1=O)N(Cc1ccco1)Cc1cccs1 (stereo not drawn) | 2% | -5% | -16% | 18µM* | 9%
Cc1nn(-c2ccccc2)c(Cl)c1CN(C(=O)CCl)c1cccc2ccccc12 | 14µM* | 11% | -6% | 28µM* | ?
O=C(Nc1ccon1)c1ccc(N2CCCCC2)c([N+](=O)[O-])c1 | -1% | ? | 12% | 13µM* | -9%
COc1ccc(-n2c(=O)cnc3cnc(Nc4ccccc4)nc32)cc1 | -3% | nt | 19% | ? | -1%
Cc1cc(C)n(CCNC(=O)[C@H]2O[C@@H](n3ccc(=O)[nH]c3=O)[C@H](O)[C@@H]2O)n1 | nt | -10% | nt | nt | nt

Screening results as filed in PubChem BioAssay.
